Screening data deposited in PubChem BioAssay by National Center for Advancing Translational Sciences (NCATS).
Most compounds without a hit are left out; they make up all but 12% or so of the library.
JMJD2A Tudor inh = JMJD2A Tudor domain (human) inhibition. O75164. 390,000 tested, 4.4% active. Potency, µM (highest dose often 114 µM), for inactives: at the top dose activity change, negative = inhibition, usual class: inhibitors. AID 504339. AlphaScreen JMJD2A-Tudor / H3K4me3 peptide binding; also: potency is read from the fitted curve at half-maximal effect; % is scaled to controls: 0 for no effect and ±100 for the full control effect; nearly all actives have a fitted effect of over 50% in size
PI5P4Ka inh = blocks human PI5P4K alpha kinase activity; PI5P4Kalpha enzyme, ADP-Glo luminescence, 60 min; active compounds read low; max response, %; AID 652105; 330,000 tested, 1.2% active; active = max response of -50% or lower; inconclusive = between -30% and -50%; inactive = -30% or higher; also: value at the top dose of about 77 µM; % is scaled to controls: 0 for no effect and ±100 for the full control effect
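PI5P4Kalpha ADP-Glo assay; 5 microM ATP final; 60 min RT reaction; HEPES pH 7.4/EGTA/CHAPS, 5% DMSO; controls lacking substrate or enzyme; luminescent end-point.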
G9a block = blocks human histone lysine methyltransferase G9a; Q96KQ7; G9a H3K9 monomethylation, AlphaScreen, 2 h; Potency, µM (top dose mostly 102 µM), inactives show top-dose activity, negative = inhibition, actives largely listed as inhibitors; 350,000 tested, 8.8% active; AID 504332; also: potency is read from the fitted curve at half-maximal effect; % is scaled to controls: 0 for no effect and ±100 for the full control effect; nearly all actives have a fitted effect of over 75% in size
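Chemiluminescent proximity detection of H3K9 monomethylation, read after 10 min bead incubation in the dark. Reaction: 20 nM G9a, 500 nM biotin-H3K9 peptide, 20 uM SAM cofactor, 2 h, room temperature, following 15 min enzyme-compound preincubation.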
PLK1 PBD inh = inhibitors of human PLK1 polo-box domain binding; Plk1 PBD binding of FITC phosphopeptide, fluorescence polarization; Potency, µM, without a hit: max response, negative = inhibition, hits mostly inhibitors; 360,000 tested, 2.8% active; also: potency is read from the fitted curve at half-maximal effect; series mostly up to about 57 µM; % is scaled to controls: 0 for no effect and ±100 for the full control effect; nearly all actives have a fitted effect of over 65% in size
HP1b chromo inh = inhibitors of HP1-beta chromodomain binding to methylated histone tails. 390,000 tested, 0.56% active. Potency, µM (doses to about 114 µM), without a hit: at the highest dose activity change, negative = inhibition, usual class: inhibitors. P83916. AlphaScreen HP1-beta / biotin-H3K9me3 peptide binding; also: potency is read from the fitted curve at half-maximal effect; nearly all actives have a fitted effect of over 70% in size
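AlphaScreen: HP1-beta (50 nM) preformed 30 min with biotin-H3(1-18)K9me3 peptide (50 nM) in PBS pH 7.4, 0.01% Tween-20. Compound added for 30 min at RT, then streptavidin donor/nickel chelate acceptor beads (10 ug/mL) for 30 min.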
BAZ2B block = blocks human BAZ2B. AlphaScreen BAZ2B-H3K14Ac peptide displacement. Potency, µM (highest dose often 114 µM), inactives show at the top dose activity change, negative = inhibition, actives largely listed as inhibitors. 360,000 tested, 4.4% active; also: potency is read from the fitted curve at half-maximal effect; % is scaled to controls: 0 for no effect and ±100 for the full control effect; nearly all actives have a fitted effect of over 60% in size
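Compounds, titrated to a top concentration of 110 uM, were incubated 30 min at room temperature with preformed BAZ2B/acetyl-K14 H3 peptide complex (50 nM each). Proximity signal was measured by AlphaScreen after 20 min with beads.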
Active calls of the source: *; [ ] = dose if it differs, or a comment. Unless noted, calls follow the shape of the dose curve; as a rule, active = well fitted curve in the direction sought with a large enough effect; inconclusive = small, poorly fitted or top-dose-only effect, or another doubt; inactive = no such curve, though single readings can be large; an effect the other way counts as inactive or inconclusive.

How did Cc1[nH]n(S(=O)(=O)Cc2ccccc2)c(=O)c1N=Nc1ccccc1Cl do in these assays?
JMJD2A Tudor inh: inconclusive; PI5P4Ka inh: 0; G9a block: 50µM*; PLK1 PBD inh: -18%; HP1b chromo inh: -19%

What do the screens show for `CCN(CC)c1ccc(NC(=O)COC(=O)CSc2ccc(Br)cc2C)cc1`?
JMJD2A Tudor inh: 18µM*; PI5P4Ka inh: 3; G9a block: 8.9µM*; PLK1 PBD inh: -14%; HP1b chromo inh: 16µM*; BAZ2B block: 10µM*

Results for O=C(NCc1ccc(S(=O)(=O)Nc2ccccc2Cl)s1)c1ccccc1 ?
JMJD2A Tudor inh: -4%; PI5P4Ka inh: 3; G9a block: 79µM*; PLK1 PBD inh: -11%; HP1b chromo inh: 43%; BAZ2B block: 0%

How did O=C(NCC(c1ccco1)N1CCc2ccccc2C1)c1ccccc1 (stereo not drawn) do in these assays?
JMJD2A Tudor inh: -17%; PI5P4Ka inh: -4; G9a block: 7%; PLK1 PBD inh: -1%; HP1b chromo inh: 26%; BAZ2B block: 0%

How did COc1cccc(Cn2c(=O)c(-c3cccs3)nc3cnc(OC)nc32)c1 do in these assays?
G9a block: 2%[0.501 µM]

Results for CC1=C(C(=O)Nc2ccc(C)cc2C)C(C(C)C)n2nc(SCc3ccccc3Cl)nc2N1 (stereo not drawn) ?
JMJD2A Tudor inh: -13%; G9a block: -28%[59 µM]; HP1b chromo inh: 0%; BAZ2B block: 3%

What do the screens show for `COc1ccccc1CN1CCc2c([nH]c3ccccc23)C1`?
JMJD2A Tudor inh: 20µM*; PI5P4Ka inh: 0; G9a block: 7.1µM*; PLK1 PBD inh: -10%; HP1b chromo inh: inconclusive; BAZ2B block: 50µM*

What do the screens show for `Cc1ccccc1OCc1ccc(-c2nc(C#N)c(N3CCC(C(N)=O)CC3)o2)o1`?
JMJD2A Tudor inh: inconclusive; G9a block: 10µM*; HP1b chromo inh: -5%; BAZ2B block: inconclusive

How did CCS(=O)(=O)n1nc(-c2ccc(Cl)cc2)nc1SC do in these assays?
JMJD2A Tudor inh: 38%; PI5P4Ka inh: 3; G9a block: 7%[59 µM]; PLK1 PBD inh: -10%; HP1b chromo inh: 92%; BAZ2B block: 26%

How did N#Cc1nc(Cc2ccccc2)oc1N1CCC(Cc2ccccc2)CC1 do in these assays?
JMJD2A Tudor inh: -34%; PI5P4Ka inh: -5; G9a block: inconclusive; PLK1 PBD inh: -4%; HP1b chromo inh: inconclusive; BAZ2B block: inconclusive

Results for CC1=C(C(=O)N(C)C)CC(CC(=O)NCC2CCCCC2)C(=O)N1Cc1ccc(F)cc1 (stereo not drawn) ?
PI5P4Ka inh: -3; PLK1 PBD inh: -10%

What do the screens show for `COc1ccnc(CSC(N)=Nc2cccc(C(F)(F)F)c2)c1`?
JMJD2A Tudor inh: 20µM*; PI5P4Ka inh: 0; G9a block: 45µM*; PLK1 PBD inh: -21%; HP1b chromo inh: inconclusive; BAZ2B block: 35µM*

Results for CCOC(=O)c1c(C)[nH]c(C(=O)Cn2c(=O)c3c(ncn3CC)n(Cc3ccccc3)c2=O)c1C ?
JMJD2A Tudor inh: -22%; PI5P4Ka inh: -2; G9a block: 8.9µM*; PLK1 PBD inh: 3%; HP1b chromo inh: 5%; BAZ2B block: -6%

Results for C=CCOc1ccc(CNn2cn[nH]c2=S)cc1 ?
JMJD2A Tudor inh: 32µM*; G9a block: 20µM*; PLK1 PBD inh: -4%; HP1b chromo inh: 25%; BAZ2B block: -2%

Results for Cc1ccccc1Oc1cc(-n2ncc(Cl)c(Cl)c2=O)ncn1 ?
JMJD2A Tudor inh: -19%; PI5P4Ka inh: 2; G9a block: 25%[59 µM]; PLK1 PBD inh: 5.3µM*; HP1b chromo inh: 29%; BAZ2B block: 0%

What do the screens show for `CN(CC(=O)Nc1ccc(F)cc1)C(=O)Cn1cnc2ccc(Cl)cc2c1=O`?
JMJD2A Tudor inh: -17%; PI5P4Ka inh: 0; G9a block: 0%[12.7 µM]; PLK1 PBD inh: -4%; HP1b chromo inh: 22%; BAZ2B block: 7%

Results for C=C1c2cc(C)ccc2NC(=O)N1c1ccc(C)cc1 ?
JMJD2A Tudor inh: 0%; PI5P4Ka inh: 2; G9a block: 10µM*; PLK1 PBD inh: -22%; HP1b chromo inh: 29%; BAZ2B block: -11%

What do the screens show for `CC(=O)c1ccc(N(CC(=O)NCCc2ccccc2)C(=O)c2csnn2)cc1`?
JMJD2A Tudor inh: 7%; PI5P4Ka inh: 1; G9a block: 1%; PLK1 PBD inh: -6%; HP1b chromo inh: 17%[57 µM]; BAZ2B block: 2%

What do the screens show for `COc1cc(NC(=O)CCN2CCN(Cc3ccccc3)CC2)cc(OC)c1`?
JMJD2A Tudor inh: -5%; PI5P4Ka inh: 3; G9a block: -3%[59 µM]; PLK1 PBD inh: 0%; HP1b chromo inh: 13%; BAZ2B block: -31%

What do the screens show for `CCCn1c(SCC(=O)NNC(=O)c2ccc(OC)cc2)nnc1C(C)C`?
JMJD2A Tudor inh: -19%; PI5P4Ka inh: -6; G9a block: inconclusive; PLK1 PBD inh: -10%; HP1b chromo inh: 3%; BAZ2B block: 4%

How did Cc1ccc(CNC(=O)CCc2c(C)nn(-c3ccc(N4CCCCC4)nn3)c2C)cc1 do in these assays?
JMJD2A Tudor inh: -16%; G9a block: 1%[59 µM]; HP1b chromo inh: 32%; BAZ2B block: -34%

What do the screens show for `Cc1cccc(NC(=O)CSc2nnc(CNC(=O)c3ccco3)o2)c1`?
JMJD2A Tudor inh: -2%; PI5P4Ka inh: -3; G9a block: 11µM*; PLK1 PBD inh: 2%; HP1b chromo inh: 55%; BAZ2B block: -11%

What do the screens show for `CNC(=O)[C@@]1(C)C=C[C@@H](Cc2ccccc2)N1C(=O)OC`?
JMJD2A Tudor inh: -24%; PI5P4Ka inh: 5; G9a block: 79µM*; PLK1 PBD inh: -12%; HP1b chromo inh: 0%; BAZ2B block: -16%

Results for CCN(CC)c1ccc(NC(=O)COc2ccc(-n3cnnn3)cc2)cc1 ?
JMJD2A Tudor inh: 50µM*; PI5P4Ka inh: 0; PLK1 PBD inh: 1%; HP1b chromo inh: inconclusive

How did Cc1cc(C)cc(NC(=O)CSCc2cc(=O)c3cc(Cl)ccc3[nH]2)c1 do in these assays?
JMJD2A Tudor inh: -17%; G9a block: 25%[59 µM]; HP1b chromo inh: 18%[57 µM]; BAZ2B block: 4%

Results for O=C1/C(=C\c2ccc(Br)o2)Cc2ccccc21 ?
JMJD2A Tudor inh: inconclusive; PI5P4Ka inh: 6; G9a block: inconclusive; PLK1 PBD inh: -1%; HP1b chromo inh: -5%; BAZ2B block: inconclusive
